Measurements: ChEMBL document CHEMBL3988442, “University of Dundee, Small-Polar-MMV Screening Library” (2021)
Among all 69,000 compounds or so, about 1,000 (1.4%) showed an effect of 50% or more. Many of the other results were omitted from the sample, so strong results are more common in it than they were.

System: Leishmania donovani
Experiment: Leishmania intramacrophage assay
Type: functional, organism-based
Set-up: scale not given: in the data most compounds retested in dose-response had high values

Structure (SMILES): CS(=O)(=O)NC[C@]12COC[C@H]1CN(CC1CCC1)C2.O=C(O)C(F)(F)F
- Percent Effect (30.3 µM, […]): 80.19%

Structure (SMILES): CS(=O)(=O)NC[C@]12COC[C@H]1CN(CCc1ccccc1)C2.O=C(O)C(F)(F)F
- Percent Effect (30.3 µM, […]): 17.9%

Structure (SMILES): CS(=O)(=O)NC[C@]12COC[C@H]1CN(CC1CCCC1)C2.O=C(O)C(F)(F)F
- Percent Effect (30 µM, 30.03 µM): -6.018%

Structure (SMILES): O=C(Nc1cnccn1)[C@H]1CC[C@@H]2[C@@H](CCN2Cc2ccccn2)O1.O=C(O)C(F)(F)F
- Percent Effect (30.3 µM, […]): 28.13%

Structure (SMILES): CC(O)CCN(C)C(=O)Nc1cccc(F)c1 (stereo not given)
- Percent Effect (30.3 µM, […]): 1.493%

Structure (SMILES): Cl.Clc1ccccc1CN1CCc2nc(C3CCCNC3)ncc2C1 (stereo not given)
- Percent Effect (30.3 µM, […]): 6.249%

Structure (SMILES): Clc1ccccc1C1(c2ccnc(C3CCCC3)n2)CCNCC1
- Percent Effect (30.3 µM, […]): 99.4%

Structure (SMILES): Cl.Cl.c1ccc2c(c1)C(NC1CCCC1)CC21CCNCC1 (stereo not given)
- Percent Effect (30.3 µM, […]): 32.48%

Structure (SMILES): Clc1ccccc1C1(c2ccnc(C3CC3)n2)CCNCC1
- Percent Effect (30.3 µM, […]): 94.79%

Structure (SMILES): Cl.Clc1cccnc1OC1CCNCC1
- Percent Effect (30.3 µM, […]): 14.95%

Structure (SMILES): Clc1ccccc1C1(c2ccnc(CC3CC3)n2)CCNCC1
- Percent Effect (30 µM, 30.03 µM): 93.39%

Structure (SMILES): c1ccc2ncc(CC3CCNCC3)cc2c1
- Percent Effect (30.3 µM, […]): -17.37%

Structure (SMILES): Cl.Clc1ccccc1CN1CCc2nc(C3CCNCC3)ncc2C1
- Percent Effect (30.3 µM, […]): 3.749%

Structure (SMILES): OC1(CN2CCC(Cc3ncccn3)CC2)CCOCC1
- Percent Effect (30.3 µM, […]): 5.693%

Structure (SMILES): Cn1cc(-c2cnc(N3CCOCC3)nc2)cc1C(=O)N1CCCC1
- Percent Effect (30.3 µM, […]): 13.22%

Structure (SMILES): O=C(NCc1ccccc1-n1cccn1)N1CCC(N2CCCC2)C1 (stereo not given)
- Percent Effect (30 µM): 13.6%

Structure (SMILES): O=S(=O)(NC1=NCN(CCc2ccccc2)CN1)c1ccc(F)cc1
- Percent Effect (30.3 µM, […]): 1.728%

Structure (SMILES): CCc1cc(C(=O)N2CCC(C3CCN(c4ncccn4)CC3)C2)on1 (stereo not given)
- Percent Effect (30.3 µM, […]): 4.034%

Structure (SMILES): Cc1nc(NCCc2ccccc2)cc(C(=O)N2CCOCC2)n1
- Percent Effect (30.3 µM, […]): 21.35%

Structure (SMILES): CCn1c(-c2ccccc2)nn(CC(=O)NCCc2c[nH]cn2)c1=O
- Percent Effect (30.3 µM, […]): 22.36%

Structure (SMILES): Cc1cc(=O)c(C(=O)N(C)Cc2ccc(Cl)c(F)c2)c[nH]1
- Percent Effect (30.3 µM, […]): 24.44%

Structure (SMILES): Cc1cnn(C2CCCN(C(=O)c3cn4ccccc4n3)C2)c1 (stereo not given)
- Percent Effect (30 µM): -3.479%

Structure (SMILES): CCNC(=O)CN1CCN(Cc2nc3c(F)cccc3n2CC)CC1
- Percent Effect (30 µM): 25.75%

Structure (SMILES): Cn1cc(CCCN2CCN(Cc3cccc(O)c3)CC2)cn1
- Percent Effect (30.3 µM, […]): 7.791%

Structure (SMILES): Cc1nc(C)c(C)c(NCc2cnn3cccnc23)n1
- Percent Effect (30.3 µM, […]): 15.17%

Structure (SMILES): Cc1ccc(O)c(CNc2cccc(CN3CCSCC3)c2)n1
- Percent Effect (30.3 µM, […]): 6.923%

Structure (SMILES): Cc1nc(CN2C(=O)CCC23CCN(Cc2cccn2C)CC3)cs1.O=C(O)C(F)(F)F.O=C(O)C(F)(F)F
- Percent Effect (30.3 µM, […]): 2.496%

Structure (SMILES): N#CCCN(CC1CCOC1)Cn1ccc(-c2ccccc2)n1 (stereo not given)
- Percent Effect (30.3 µM, […]): 16.63%

Structure (SMILES): COc1ccncc1NC(=O)c1[nH]nc(C(C)C)c1Br
- Percent Effect (30.3 µM, […]): 16.78%

Structure (SMILES): CC(C)c1n[nH]c(C(=O)NC(C)c2ccncc2)c1Br (stereo not given)
- Percent Effect (30 µM): 13.54%

Structure (SMILES): CC(C)c1n[nH]c(C(=O)Nc2ccncc2)c1Br
- Percent Effect (30 µM, 30.03 µM): 62.71%

Structure (SMILES): NC1CCCCN(Cc2cc(-c3ccccc3OC(F)(F)F)no2)C1 (stereo not given)
- Percent Effect (30.3 µM, […]): 99.07%

Structure (SMILES): OC1COCCN(Cc2cc(-c3ccccc3OC(F)(F)F)no2)C1 (stereo not given)
- Percent Effect (30.3 µM, […]): -21.47%

Structure (SMILES): N[C@@H]1CCN(Cc2cc(-c3ccccc3OC(F)(F)F)no2)C[C@H]1O
- Percent Effect (30.3 µM, […]): 12.53%

Structure (SMILES): COc1ccc(C)cc1CN1CCC(c2cc3ncccc3cn2)CC1.Cl
- Percent Effect (30.3 µM, […]): 41.3%

Structure (SMILES): CS(=O)(=O)N1CCC(C(=O)Nc2nnc(C(F)(F)F)[nH]2)CC1
- Percent Effect (30.3 µM, […]): 1.048%

Structure (SMILES): COC[C@@H]1CCCN1C(=O)c1cc(-c2ccc(OC)cc2)n[nH]1
- Percent Effect (30.3 µM, […]): 15.18%

Structure (SMILES): CN1CCC(N(Cc2ccco2)S(=O)(=O)c2ccc(Br)cc2Cl)CC1
- Percent Effect (30.3 µM, […]): 87.02%

Structure (SMILES): CN1CCC(N(Cc2ccco2)S(=O)(=O)c2cc(Br)ccc2Br)CC1
- Percent Effect (30.3 µM, […]): 95.6%

Structure (SMILES): CN(Cc1nnc2n1CCC2)S(=O)(=O)c1cc(Br)ccc1Br
- Percent Effect (30.3 µM, […]): 22.5%

Structure (SMILES): O=c1cc(CN(Cc2ccco2)C2CC2)nc2ccc(Br)cn12
- Percent Effect (30.3 µM, […]): 12.01%

Structure (SMILES): Cc1nnc(CN(C)S(=O)(=O)c2ccc(Br)cc2Cl)n1C
- Percent Effect (30.3 µM, […]): 25.06%

Structure (SMILES): CN1CCC(N(Cc2ccco2)S(=O)(=O)c2ccc(Cl)cc2)CC1
- Percent Effect (30.3 µM, […]): 24.1%

Structure (SMILES): Cc1ccc(NCCCNC(=O)C2CCCN(Cc3ccco3)C2)nc1 (stereo not given)
- Percent Effect (30.3 µM, […]): -17.24%

Structure (SMILES): Cc1nc(CN(C)c2nccc(C(F)(F)F)n2)cs1
- Percent Effect (30.3 µM, […]): 5.886%

Structure (SMILES): Cc1cnn(CCNc2nc(C)cc(N(C)C)n2)c1
- Percent Effect (30.3 µM, […]): -24.91%

Structure (SMILES): CC(C)c1ccc(/C=C/CC(=O)NC2CCN(C(N)=O)C2)cc1 (stereo not given)
- Percent Effect (30.3 µM, […]): 6.492%

Structure (SMILES): CC(C)c1ccc(/C=C/CC(=O)NC2CCN(C(N)=O)CC2)cc1
- Percent Effect (30.3 µM, […]): -5.908%

Structure (SMILES): COCCN1CCC(NC(=O)C/C=C/c2ccc(C(C)C)cc2)CC1
- Percent Effect (30.3 µM, […]): 51.69%

Structure (SMILES): O=C(CC1CC1)N1CCN(Cc2ccncc2)c2ncccc2C1.O=C(O)C(F)(F)F.O=C(O)C(F)(F)F
- Percent Effect (30.3 µM, […]): -1.398%

Structure (SMILES): CCc1cc(C(=O)N2CCC3(CCCN(CC4CC4)C3=O)C2)cs1 (stereo not given)
- Percent Effect (30.3 µM, […]): 12.28%

Structure (SMILES): O=C1NCCCc2c1oc1ccc(O)c(CN3CCOCC3)c21
- Percent Effect (30.3 µM, […]): 56.93%

Structure (SMILES): NC(=O)C1CN(Cc2c(O)ccc3oc4c(c23)CCCC4)CCO1 (stereo not given)
- Percent Effect (30.3 µM, […]): 24.24%

Structure (SMILES): Oc1ccc2oc3c(c2c1CN1CCOCC1)CCCC3
- Percent Effect (30.3 µM, […]): 27.1%

Structure (SMILES): Cc1nc(CNCC2CN(C)CCO2)cs1 (stereo not given)
- Percent Effect (30 µM, 30.03 µM): 33.12%

Structure (SMILES): CN1CCOC(CNCc2csc(C3CCCC3)n2)C1 (stereo not given)
- Percent Effect (30 µM): 13.96%

Structure (SMILES): CN1CCOC(CNCc2csc(C3CCCCC3)n2)C1 (stereo not given)
- Percent Effect (30 µM): 56.43%

Structure (SMILES): COc1ccc(CN2C[C@@H]3CC[C@H](C2)N(Cc2snnc2C)C3)cc1
- Percent Effect (30.3 µM, […]): -20.42%

Structure (SMILES): CN(C)S(=O)(=O)NCC1(c2ccccc2Br)CC1
- Percent Effect (30.3 µM, […]): -4.461%

Structure (SMILES): CS(=O)(=O)NCC1(c2ccccc2Br)CC1
- Percent Effect (30.3 µM, […]): -0.01271%

Structure (SMILES): NS(=O)(=O)NCC1(c2ccccc2Br)CC1
- Percent Effect (30.3 µM, […]): 94.29%

Structure (SMILES): CC(C)(O)c1cc(CC2(NCc3ccccc3Cl)COC2)no1
- Percent Effect (30.3 µM, […]): 25.25%

Structure (SMILES): CC(NCc1cn(CCC(N)=O)c2ccccc12)c1nncn1C (stereo not given)
- Percent Effect (30.3 µM, […]): -7.777%

Structure (SMILES): Cc1ccc(C(C)NCc2cn(CCC(N)=O)c3ccccc23)cc1C (stereo not given)
- Percent Effect (30.3 µM, […]): 88.97%

Structure (SMILES): CC(C)n1cnnc1CCNCc1cn(CCC(N)=O)c2ccccc12
- Percent Effect (30.3 µM, […]): 32.43%
